The values that follow come from PubChem BioAssay (NCI).

Holding throughout (experiment): NCI-60 one-dose screen, 48 h (100 = growth as untreated, 0 = no growth, -100 = all killed)
One test relates to SK-MEL-2 melanoma. The settings on record: 10 µM unless noted.
The next test concerns EKVX NSCLC. To be noted: 10 µM unless noted.
In another test the test system is SN12C renal. The settings on record: 10 µM unless noted.
Another test deals with UO-31 renal. To be noted: 10 µM unless noted.
In the next test the test system is TK-10 renal. To be noted: 10 µM unless noted.
The test system of a further test is ACHN renal. To be noted: 10 µM unless noted.
For the next test, the system named is CAKI-1 renal. The settings on record: 10 µM unless noted.
For another test, the system named is A498 renal. To be noted: 10 µM unless noted.
In a further test the test system is CCRF-CEM leukemia. To be noted: 10 µM unless noted.
Another test concerns MOLT-4 leukemia. To be noted: 10 µM unless noted.
A further test relates to SR leukemia. To be noted: 10 µM unless noted.
The next test concerns RPMI-8226 leukemia. To be noted: 10 µM unless noted.
In another test the test system is OVCAR-8 ovarian. The settings on record: 10 µM unless noted.
The subject of the next test is OVCAR-5 ovarian. The settings on record: 10 µM unless noted.
The test system of another test is OVCAR-4 ovarian. The settings on record: 10 µM.
The next test relates to SK-OV-3 ovarian. The settings on record: 10 µM unless noted.
The test system of a further test is IGROV1 ovarian. To be noted: 10 µM unless noted.
In a further test the test system is NCI/ADR-RES ovarian. The settings on record: 10 µM unless noted.
In the next test the test system is OVCAR-3 ovarian. The settings on record: 10 µM unless noted.
A further test relates to HS 578T breast. The settings on record: 10 µM unless noted.

About 83,000 compounds went through this panel and 20% of them were active in at least one assay; those are over-represented in the sample as a whole.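 For each line, cells grew in 96-well plates with the test compound present at a single concentration for 48 hours.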 Values without a mark were called inactive. Calls of active or inactive are those of the source. Rule for the calls: active = growth percent below 10; inactive = the rest.

With `O=S(=O)(c1ccc(N/N=C\c2ccccc2Cl)cc1)c1ccc(N/N=C/c2ccccc2Cl)cc1`, the growth in the test on SK-MEL-2 melanoma is 89.1%; with EKVX NSCLC, 84.5%; in the test with SN12C renal it was 87.2%; in the test with UO-31 renal, 63.7%; in the test with TK-10 renal, 110%; in the test on ACHN renal, 82.7%. In addition, the growth in the test on CAKI-1 renal was 62.2%; in the test with A498 renal it was 94.2%; in the test with CCRF-CEM leukemia, 75.9%; with MOLT-4 leukemia it was 65.1%; with SR leukemia, 88.5%; in the test with RPMI-8226 leukemia, -16.1% (active). Also, the growth in the test on OVCAR-8 ovarian is 86.5%; in the test with OVCAR-5 ovarian, 82.6%; in the test on OVCAR-4 ovarian, 84.1%; in the test with SK-OV-3 ovarian, 98%; in the test with IGROV1 ovarian, 73.8%; with NCI/ADR-RES ovarian it was 84.5%.
As for `O=c1[nH]c(CN2CCN(c3cccc(Cl)c3)CC2)nc2cc(Cl)ccc12`, the growth is 46.7% in the test on SK-MEL-2 melanoma; 105% in the test with EKVX NSCLC; 89.3% in the test on SN12C renal; 9.86% (active) with UO-31 renal; 106% in the test with TK-10 renal; 97.5% in the test on ACHN renal. Further, the growth in the test on CAKI-1 renal is 99.4%; with A498 renal it was 114%; in the test with CCRF-CEM leukemia, 105%; with MOLT-4 leukemia, 120%; with SR leukemia it was 89.7%; in the test on RPMI-8226 leukemia it was 34.7%. Also, the growth in the test on OVCAR-8 ovarian is 46.2%; in the test with OVCAR-5 ovarian it was 85.3%; in the test on OVCAR-4 ovarian it was 104%; with SK-OV-3 ovarian, 82.1%; in the test on OVCAR-3 ovarian, 100%; in the test with HS 578T breast, 99%. In addition, the growth with NCI/ADR-RES ovarian was 86.4%.
In the case of `COc1ccc2c3ccnc(C(F)(F)F)c3n(CCCCN)c2c1`, the growth in the test with SK-MEL-2 melanoma is 55.3%; with EKVX NSCLC, 45.7%; in the test with SN12C renal, 51.6%; in the test with UO-31 renal, 13.4%; in the test with TK-10 renal, 61.3%; in the test on ACHN renal it was 26.8%. In addition, the growth with CAKI-1 renal was 29.6%; with A498 renal, 17%; in the test with CCRF-CEM leukemia it was 72.7%; in the test on MOLT-4 leukemia, 51%; with SR leukemia, 26.9%; in the test with RPMI-8226 leukemia it was 31.3%. Moreover, the growth in the test with OVCAR-8 ovarian was 46.1%; with OVCAR-5 ovarian, 54.8%; in the test on OVCAR-4 ovarian, 74.6%; in the test with SK-OV-3 ovarian, 53.3%; in the test on OVCAR-3 ovarian, 47.3%; in the test with HS 578T breast, 44.9%. The growth in the test with NCI/ADR-RES ovarian is 64.9%.
Consider `C[N+](C)(C)c1ncnc2[n-]cnc12`, for which the growth with SK-MEL-2 melanoma was 107%; with EKVX NSCLC it was 81.8%; with SN12C renal, 72.3%; in the test with UO-31 renal it was 87.8%; in the test on TK-10 renal, 78.9%; in the test on ACHN renal, 95.3%. The growth was 58.8% in the test with CAKI-1 renal; 81.5% in the test on A498 renal; 119% in the test on CCRF-CEM leukemia; 102% in the test on MOLT-4 leukemia; 107% in the test with SR leukemia; 126% in the test with RPMI-8226 leukemia. For the same compound, the growth with OVCAR-8 ovarian was 93.7%; in the test on OVCAR-5 ovarian it was 76.4%; in the test with OVCAR-4 ovarian, 105%; in the test on SK-OV-3 ovarian, 98.7%; in the test on OVCAR-3 ovarian, 92.4%; in the test on HS 578T breast it was 95.6%. Further, the growth in the test with NCI/ADR-RES ovarian was 41.5%.
As to `CCCCCCCCCCCCCCNC(=O)Nc1ccc(Cl)c(Cl)c1`, the growth with SK-MEL-2 melanoma is 14.5%; in the test with EKVX NSCLC, 31.9%; in the test on SN12C renal, 20.2%; in the test with UO-31 renal it was 8.71% (active); with TK-10 renal, 41.3%; in the test on ACHN renal it was 9.14% (active). Further, the growth in the test with CAKI-1 renal was 10.8%; in the test with A498 renal, 96.7%; in the test on CCRF-CEM leukemia, 63.7%; with MOLT-4 leukemia, 103%; with SR leukemia, 95%; with RPMI-8226 leukemia it was 72.6%. Also, the growth was 30.5% in the test on OVCAR-8 ovarian; 64.8% in the test with OVCAR-5 ovarian; 24.7% in the test with OVCAR-4 ovarian; 73% in the test with SK-OV-3 ovarian; 15.5% with OVCAR-3 ovarian; 84.2% in the test with HS 578T breast. The growth in the test on NCI/ADR-RES ovarian was -0.731% (active).
As to `CN(C)c1cc(NN=C(c2ccc(O)cc2)c2ccc(O)cc2)c([N+](=O)[O-])cc1[N+](=O)[O-]`, the growth with SK-MEL-2 melanoma is -12.1% (active); in the test with EKVX NSCLC, 94.2%; in the test with SN12C renal, 93.8%; in the test with UO-31 renal, 1.38% (active); in the test with TK-10 renal, 136%; in the test with ACHN renal it was 50.1%. The growth was 74.8% with CAKI-1 renal; 135% with A498 renal; 107% in the test on CCRF-CEM leukemia; 97.6% in the test on MOLT-4 leukemia; 92.2% with SR leukemia; 131% in the test on RPMI-8226 leukemia. Besides, the growth in the test on OVCAR-8 ovarian is 8.9% (active); in the test on OVCAR-5 ovarian it was 98.4%; with OVCAR-4 ovarian, 97%; in the test with SK-OV-3 ovarian it was 96.5%; in the test with OVCAR-3 ovarian, 95.5%; in the test with HS 578T breast, 102%. Besides, the growth in the test with NCI/ADR-RES ovarian was 44.2%.
On to `CCOC(=O)c1c[nH]c2cc(OCC3CC3)c(OCC3CC3)cc2c1=O`, for which the growth was 119% in the test with SK-MEL-2 melanoma; 116% in the test with EKVX NSCLC; 108% in the test on SN12C renal; 86.5% with UO-31 renal; 126% in the test on TK-10 renal; 105% in the test on ACHN renal. Also, the growth is 104% in the test on CAKI-1 renal; 94.1% with A498 renal; 91.3% with CCRF-CEM leukemia; 109% in the test on MOLT-4 leukemia; 104% in the test on SR leukemia; 103% in the test with RPMI-8226 leukemia. For the same compound, the growth is 99.5% with OVCAR-8 ovarian; 102% in the test on OVCAR-5 ovarian; 118% in the test with OVCAR-4 ovarian; 110% in the test on SK-OV-3 ovarian; 109% with OVCAR-3 ovarian; 103% in the test on HS 578T breast. In addition, the growth in the test with NCI/ADR-RES ovarian was 111%.
As to `COc1c(C(C)=O)c(OCCCCOc2c(C(C)=O)c(OC)c3ccoc3c2OC)c(OC)c2occc12`, the growth was 42% in the test on SK-MEL-2 melanoma; 56.7% with EKVX NSCLC; 88.1% in the test on SN12C renal; 124% in the test with UO-31 renal; 43.8% in the test with TK-10 renal; 75.7% in the test with ACHN renal. The growth in the test with CAKI-1 renal was 68%; in the test with A498 renal, 81.1%; in the test on CCRF-CEM leukemia, 58%; with MOLT-4 leukemia, 36.2%; in the test with SR leukemia, 72.7%; with RPMI-8226 leukemia, 47.3%. Moreover, the growth with OVCAR-8 ovarian is 45.3%; with OVCAR-5 ovarian, 120%; with OVCAR-4 ovarian, 59.2%; with SK-OV-3 ovarian, 105%; with OVCAR-3 ovarian, 61.4%; in the test with HS 578T breast, 93.9%. For the same compound, in the test with NCI/ADR-RES ovarian, the growth was 22.9%.
`COc1ccc2nc3c(cc2c1)C(=O)CC(C(F)(F)F)C3` (centres undefined): the growth with SK-MEL-2 melanoma is 83.9%; with EKVX NSCLC it was 55.9%; in the test on SN12C renal it was 42.1%; with UO-31 renal, 46.6%; in the test with TK-10 renal, 69.2%; in the test on ACHN renal it was 49.2%. Moreover, the growth in the test with CAKI-1 renal is 37.1%; with A498 renal, -7.7% (active); with CCRF-CEM leukemia, 9.88% (active); with MOLT-4 leukemia, 15.3%; with SR leukemia, 16.4%; in the test with RPMI-8226 leukemia, 93.3%. In addition, the growth in the test with OVCAR-8 ovarian is 40%; with OVCAR-5 ovarian, 57.7%; in the test with OVCAR-4 ovarian it was 95.7%; in the test on SK-OV-3 ovarian it was 56.8%; with IGROV1 ovarian, 36.6%; in the test with NCI/ADR-RES ovarian, 18.9%.
